TGFb inhibitor: TGF-b pathway inhibition; actives 1.2% (n = 410,000); AID 588855; Potency, µM (top dose mostly 46.1 µM), for inactives: top-dose activity, negative = inhibition, most hits filed as inhibitors; HepG2 CAGA-GFP TGF-b/SMAD3 reporter, GFP fluorescence, 18 h; TGF-beta stimulated, 500 pg/mL final; also: % is scaled to controls: 0 for no effect and ±100 for the full control effect; nearly all actives have a fitted effect of over 65% in size
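GFP signal (ex488/em500-530) from TGF-beta-stimulated HEPG2 CAGA-GFP cells, 500 pg/mL final, 18 h at 37 degrees C in DMEM plus 1% FBS, normalized to unstimulated and DMSO-stimulated controls.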
S2 tox: reduces viability in counter-screen for ATXN expression inhibitors. S2 cells (HEK-293 line with an ATXN2-luciferase reporter) viability, CellTiter-Fluor protease fluorescence, 24 h. Potency, µM (titrated, usually from 56.7 µM), actives largely listed as cytotoxic. AID 651635. actives 0.49% (n = 400,000); also: nearly all actives have a fitted effect of over 40% in size
RORgamma inh: ROR gamma (mouse) transcription inhibition; P51450; Drosophila S2 Gal4-RORgamma UAS-luciferase reporter, 20 h; Potency, µM (top dose mostly 53.6 µM), inactives show at the highest dose activity change, negative = inhibition, actives largely listed as inhibitors; actives 5.4% (n = 310,000); AID 2551; also: % is scaled to controls: 0 for no effect and ±100 for the full control effect; nearly all actives have a fitted effect of over 60% in size
Target sequence (P51450 whole entry, looked up, the tested form may be a part): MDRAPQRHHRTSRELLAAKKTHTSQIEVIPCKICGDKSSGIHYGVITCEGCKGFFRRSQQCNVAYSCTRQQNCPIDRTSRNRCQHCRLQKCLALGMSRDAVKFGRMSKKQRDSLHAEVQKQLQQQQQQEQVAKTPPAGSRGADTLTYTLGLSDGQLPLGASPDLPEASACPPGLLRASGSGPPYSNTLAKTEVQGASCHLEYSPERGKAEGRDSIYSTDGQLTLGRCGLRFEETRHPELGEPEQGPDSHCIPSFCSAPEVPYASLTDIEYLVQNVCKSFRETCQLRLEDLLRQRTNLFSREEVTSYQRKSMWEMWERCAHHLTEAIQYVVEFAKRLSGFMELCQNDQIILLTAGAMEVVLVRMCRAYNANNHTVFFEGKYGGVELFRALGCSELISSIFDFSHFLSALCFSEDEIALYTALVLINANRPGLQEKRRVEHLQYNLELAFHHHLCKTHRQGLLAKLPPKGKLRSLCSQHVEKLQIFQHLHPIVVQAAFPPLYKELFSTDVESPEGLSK
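Schneider cells (Drosophila), stable Gal4 DBD–ROR gamma + UAS-luc; 1 hr cmpd preincubation; Cu2+ induction 700 uM final; 20 hr ambient; luminescence.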
HepG2 tox: counter-screen for TGF-b inhibitors: cytotoxicity in HepG2 cells. HepG2 CAGA-GFP viability, ATP luminescence, 18 h. Potency, µM (series often up to 46.1 µM), for inactives: top-dose activity change, negative = cytotoxicity, usual class: cytotoxic. actives 0.76% (n = 410,000). AID 588856
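CellTiter-Glo luminescence gave cytotoxicity after 18 hours at 37 degrees C. The cells were HepG2 CAGA-GFP in 1% FBS DMEM, stimulated with 500 pg/mL TGF-beta after compound addition. %Activity was normalised to no-cell wells (complete cell-killing) and DMSO (no toxicity), and curves were fitted and classified.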
Gal4-VP16 FLuc: Gal4-VP16 reporter inhibition counter-screen. Potency, µM (top dose mostly 53.6 µM), inactives show top-dose activity, negative = inhibition, hits mostly inhibitors. actives 3.5% (n = 310,000). Drosophila S2 Gal4-VP16 UAS-luciferase, luminescence, 20 h;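 also: Gal4-VP16 expression switched on by copper sulfate through the metallothionein promoter; % is scaled to controls: 0 for no effect and ±100 for the full control effect; nearly all actives have a fitted effect of over 50% in size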
ATXN2 expr inh: ATXN2 expression inhibition; actives 0.72% (n = 360,000); Potency, µM (doses to about 57 µM), inactives show at the top dose activity change, negative = inhibition, actives largely listed as inhibitors; HEK-293 ATXN2-luciferase reporter, luminescence, 24 h; also: % is scaled to controls: 0 for no effect and ±100 for the full control effect; nearly all actives have a fitted effect of over 55% in size
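ATXN2-luciferase reporter cells (luciferase flanked by upstream and downstream ATXN2 gene portions) were treated 24 h at 37 °C with compounds at up to 57 uM. SteadyGlo luminescence gave expression; GF-AFC fluorescence gave viability.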
* hit, by the source's call; i = inactive; ? = inconclusive; nt = no result given; [ ] = dose if it differs, or a comment. Sampled rows, rich in hits. Any-hit rate of the full collection: about 6.3%. Calls follow the shape of the dose curve; as a rule, active = well fitted curve in the direction sought with a large enough effect; inconclusive = small, poorly fitted or top-dose-only effect, or another doubt; inactive = no such curve, though single readings can be large; an effect the other way counts as inactive or inconclusive. Potency is read from the fitted curve at half-maximal effect.

SMILES | TGFb inhibitor | S2 tox | RORgamma inh | HepG2 tox | Gal4-VP16 FLuc | ATXN2 expr inh
COC(=O)c1c(OCc2ccccn2)cc(=O)n2c1CCN(Cc1ccc3c(c1)CCCN3C)CC2 | nt | i | nt | nt | nt | nt
N#CCCS(=O)(=O)c1nnnn1-c1ccccc1 | nt | nt | 2.8µM* | nt | 4.5µM* | nt
CC(C)c1cc(Cn2c3ccccc3c(=O)n2C(C)CBr)on1 (stereo not drawn) | 2% | i | nt | -4% | nt | 0%
C/C(=N\NC(=S)NC1CCCCC1)c1ccc(OC(F)F)cc1OC(F)F | ? | i | ? | 4% | ? | -2%
O=C(N/N=C/c1cccnc1)c1ccccc1OCc1cccc(Br)c1 | 16% | i | -1% | 0% | 7% | -16%
O=C(O)c1ccc(-c2ccc(/C=N/Nc3ccc([N+](=O)[O-])cc3)o2)cc1 | 31% | i | 24% | -24% | 1% | 8%
CSc1ncnc2c1ncn2CCCN1CCN(c2ccccn2)CC1 | -10% | i | nt | -19% | nt | -2%
COCCCNC(=O)c1ccc2c3c(onc13)-c1ccccc1C2=O | 3.2µM* | nt | 6% | -107% | ? | ?
C(=N\n1cnnc1)/c1cccc(Oc2ccccc2)c1 | -12% | i | 20% | -11% | 4% | -2%
Cc1ccc(-n2ncc(C(=O)NCCN3CCc4ccccc4C3)c2C2CCN(C(=O)OC(C)(C)C)CC2)c(C)c1 | 16µM* | nt | nt | -45% | nt | ?
CC(C)Oc1cccc(C(=O)Nc2ncn[nH]2)c1 | 24% | i | 16µM* | 11% | ? | -1%
C[C@]12c3[nH]c4ccccc4c3CCN1C(=O)C(CC(=O)NCCCn1ccnc1)C[C@@H]2C(=O)N1CCCCC1 (stereo partly drawn) | 6% | i | nt | 3% | nt | 1%
O=C(Nc1nc(-c2cc3ccccc3o2)cs1)c1ccc(S(=O)(=O)N2CCCC2)cc1 | -31% | i | ? | -20% | 7.9µM* | ?
O=C(N/N=C/c1ccccc1C(=O)O)c1ccncc1 | 1% | i | -14% | -20% | 1% | 4%
COc1ccccc1CNC(=O)c1ccc(N2CCCC2)c(NC(=O)NCCC(C)C)c1 | -3% | i | nt | 2% | nt | 3%
CC(C)C(=O)Nc1cccc(NC(=S)NC(=O)c2ccc([N+](=O)[O-])cc2)c1 | ? | i | 11µM* | -4% | ? | 2%
CCC(CC)c1nnc(NC(=O)C2COc3ccccc3O2)s1 (stereo not drawn) | 26% | i | 10µM* | -24% | -26% | 32%
Cn1cccc1-c1cc(C(=O)N/N=C/c2cc(Br)ccc2O)[nH]n1 | -1% | ? | 7.1µM* | -21% | 10µM* | ?
O=Cc1ccc(O)cc1O | 7% | i | -29% | 0% | -10% | 1%
COc1ccc(/C=N/NC(=O)c2ccc(CN3c4cccc5cccc(c45)S3(=O)=O)cc2)cc1 | 2% | i | -21% | -1% | 1% | 6%
Cc1nc(NCc2ccc3nsnc3c2)sc1-c1ccn(C)n1 | nt | i | nt | nt | nt | nt
CN(C)C(=S)NC(=O)C12CC3CC(C)(CC(C)(C3)C1)C2 | -16% | i | 5µM* | 13% | 22µM* | ?
CCNC(=S)NNC(=O)c1ccccc1OC(F)F | -25% | i | 4µM* | -13% | ? | 0%
CS(=O)(=O)c1ccc(C(=O)OCC(=O)N2CC(=O)Nc3ccccc32)cc1[N+](=O)[O-] | 0% | nt | nt | 2% | nt | nt
O=C(N/N=C/C=C/c1ccccc1)c1ccc(Br)cc1 | -17% | i | 3.2µM* | -10% | 4.5µM* | -10%
CC1CC(CCC(=O)NC(=S)Nc2ccc(Cl)cn2)C(=O)O1 (stereo not drawn) | -33% | i | 11µM* | -15% | -27% | -10%
COc1ccc(NC(=O)Nc2cccc3c2O[C@H](CN(C)S(=O)(=O)c2cn(C)cn2)[C@@H](C)CN([C@H](C)CO)C3=O)cc1 | -15% | i | nt | 5% | nt | 5%
C=CCn1c(O)c(N=NC(=S)Nc2cccc(OC)c2)c2ccccc21 | -25% | i | 0.79µM* | -23% | 2.5µM* | -42%

High-throughput results as filed in PubChem.
